# Measured values reported in PubChem BioAssay (NCATS).
# Results filed as inconclusive are left out. Where a call stands in place of a potency, no number is given. Active and inactive are the calls of the source. Calls follow the shape of the dose curve; as a rule, active = well fitted cell-killing curve with a large enough effect; inconclusive = small, poorly fitted or top-dose-only effect, or effect the other way; inactive = no such curve, though single readings can be large or run the other way.
# Assay: Quantitative High-Throughput drug screen in 47 multiple myeloma cell lines against the NCATS MIPE library collection: KMM1_JCRB cell viability assay (AID 1918960); also: nearly all actives have a fitted effect of over 30% in size
# Details: KMM1 myeloma viability, CellTiter-Glo ATP luminescence, 48 h; series mostly up to 45.8 µM
# Summary of the method: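 ATP readout (CellTiter-Glo), 48 h drug incubation, 37 °C/5% CO2, 500 cells per well; normalisation to DMSO (100%) and media-only (0%) controls.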
# Potency is read from the fitted curve at half-maximal effect.
row,SMILES,Potency
1,O=c1[nH]c(-c2ccc(C(F)(F)F)cc2)nc2c1CSCC2,inactive
2,Cc1ccnc(NS(=O)(=O)c2ccc(NC(=O)Nc3ccc(S(=O)(=O)Nc4nccc(C)n4)cc3)cc2)n1,14800 nM (active)
3,O=C(O)[C@@H](c1ccc(OCc2ccc3ccccc3n2)cc1)C1CCCC1,inactive
4,CC[C@@H](C)[C@H](NC(=O)[C@H](CC1CCCCC1)NC(=O)c1ccno1)C(=O)N1CCC2(CCc3ccccc32)CC1,inactive
5,O=C(O)COCCN1CCN(C(c2ccccc2)c2ccc(Cl)cc2)CC1 (stereo not given),inactive
6,Nc1nc2c(ncn2COCCO)c(=O)[nH]1,inactive
7,NS(=O)(=O)c1cc2c(cc1Cl)NC=NS2(=O)=O,inactive
8,CC(=O)NC(C)c1ccc(Oc2ccc(OC(C)C)cc2)cc1 (stereo not given),2640 nM (active)
9,CC(C)NCC(O)COc1ccc(COCCOC(C)C)cc1 (stereo not given),inactive
10,CC(C)(Sc1ccc(CCN(CCCCC2CCCCC2)C(=O)NC2CCCCC2)cc1)C(=O)O,inactive
11,CCOC(=O)N1CCC(=C2c3ccc(Cl)cc3CCc3cccnc32)CC1,inactive
12,CC1(C)Cc2c(-c3ccccc3)c(-c3ccc(Cl)cc3)c(CC(=O)O)n2C1,2350 nM (active)
13,Cc1cc(-c2ccc(CC(=O)Nc3ccc(-c4cccnc4)cc3)cc2)ccn1,14800 nM (active)
14,Cc1ccc(NC(=O)c2cccc(C(C)(C)C#N)c2)cc1Nc1ccc2ncn(C)c(=O)c2c1,2350 nM (active)
15,O=C1[C@H](Cc2ccc(O)cc2)N2C(=O)CCN(C(=O)NCc3ccccc3)[C@H]2CN1Cc1cccc2ccccc12,inactive
